Here are results for 40 compounds from the supplement of paper PMC8975748.

Structures can show the parent of a compound that is named as a salt.

This test deals with Saccharomyces cerevisiae BY4741 SeMeCo community. Description: z-score of subpopulation abundance vs DMSO median, subpopulation auxotrophic for HLU; higher = larger share of this subpopulation than in DMSO controls. Conditions: 10 µM; 24 h; SM minimal medium; subpopulation (auxotrophy): HLU. The method, then: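 Fluorescent four-plasmid SeMeCo (self-establishing metabolically cooperating S. cerevisiae BY4741 community; plasmids pH-mRuby2, pL-mWasabi, pU-eCFP, pM-TagRFP657) was grown 24 h in minimal SM medium with each Selleck FDA-approved drug at 10 µM in 384-well plates. Cells were fixed and imaged by high-content confocal microscopy. For each auxotrophic subpopulation (and the prototroph), a z-score gives the deviation from the DMSO vehicle-control population median.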
Turning to `O=C1C(N(CO)C(=O)NCO)N(CO)C(=O)N1CO` (stereo not given) [Diazolidinyl urea], the “z-score of subpopulation abundance” value was 0.05. The value for `COCCCOc1ccnc(C[S+]([O-])c2nc3ccccc3[nH]2)c1C` (stereo not given) [Rabeprazole] was 1.71; that for `CNCC[C@H](Oc1cccc2ccccc12)c1cccs1` [Duloxetine HCl] was -0.74. The value for `O=c1c(-c2ccc(O)cc2)coc2c([C@@H]3O[C@H](CO)[C@@H](O)[C@H](O)[C@H]3O)c(O)ccc12` [Puerarin] was 0.12; that for `C[C@H](NCc1ccc(OCc2cccc(F)c2)cc1)C(N)=O` [Safinamide] was 0.72. As for `COc1ccccc1OCC(O)CN1CCN(CC(=O)Nc2c(C)cccc2C)CC1` (stereo not given) [Ranolazine 2HCl], the figure is -0.68; as for `Clc1ccc(COC(Cn2ccnc2)c2ccc(Cl)cc2Cl)c(Cl)c1` (stereo not given) [Miconazole Nitrate], 11.6; as for `CCCNC(C)C(=O)Nc1ccccc1C` (stereo not given) [Prilocaine], 0.3. Turning to `C[C@H]1c2cccc(O)c2C(O)=C2C(=O)[C@]3(O)C(O)=C(C(N)=O)C(=O)[C@@H](N(C)C)[C@@H]3[C@@H](O)[C@@H]21` [Doxycycline monohydrate], the “z-score of subpopulation abundance” value was -0.54. The value for `CC1(C)S[C@@H]2[C@H](NC(=O)[C@H](N)c3ccc(O)cc3)C(=O)N2[C@H]1C(=O)O` [Amoxicillin Sodium] was -0.65; that for `OCc1ccccc1O[C@@H]1O[C@H](CO)[C@@H](O)[C@H](O)[C@H]1O` [Salicin] was -0.13.

In the case of `C=CC[N+]1([C@H]2C[C@H]3[C@@H]4CC[C@H]5C[C@H](O)[C@@H](N6CCOCC6)C[C@]5(C)[C@H]4CC[C@]3(C)[C@H]2OC(C)=O)CCCC1` [Rocuronium Bromide], the “z-score of subpopulation abundance” value was 0. `CC(C)N1CCN(c2ccc(OCC3COC(Cn4cncn4)(c4ccc(Cl)cc4Cl)O3)cc2)CC1` (stereo not given) [Terconazole]: the “z-score of subpopulation abundance” value is -0.59. As for `c1cnc2cc3c(cc2n1)[C@@H]1CNC[C@H]3C1` [Varenicline Tartrate], the figure is -0.4. The value for `Cc1onc(-c2ccccc2)c1-c1ccc(S(N)(=O)=O)cc1` [Valdecoxib] was -0.52; that for `CC1=C(CC(=O)O)c2cc(F)ccc2/C1=C\c1ccc([S+](C)[O-])cc1` (stereo not given) [Sulindac] was -0.15; that for `CO/N=C(\C(=O)N[C@@H]1C(=O)N2C(C(=O)O)=C(CSc3nc(C)c(CC(=O)O)s3)CS[C@H]12)c1csc(N)n1` [Cefodizime Sodium] was -1.16.

On to `CN(C)CCc1c[nH]c2ccc(CS(=O)(=O)N3CCCC3)cc12` [Almotriptan Malate], for which the “z-score of subpopulation abundance” value is -0.86. The value for `O=C(Cn1ccnc1[N+](=O)[O-])NCc1ccccc1` [Benznidazole] was -0.74; that for `Cc1cccc(C)c1NC(=O)C1CCCCN1C` (stereo not given) [Mepivacaine] was 0.12; that for `CCOC(=O)c1ccc(O)cc1` [Ethylparaben] was -0.25. As for `O=C(O[C@@H]1C[C@@H]2C[C@H]3C[C@H](C1)N2CC3=O)c1c[nH]c2ccccc12` [Dolasetron Mesylate], the figure is 0.01; as for `CC(C)COc1ccc(CNC(=O)N(Cc2ccc(F)cc2)C2CCN(C)CC2)cc1` [Pimavanserin], -0.54; as for `C#C[C@]1(O)CC[C@H]2[C@@H]3CCc4cc(OC5CCCC5)ccc4[C@H]3CC[C@@]21C` [Quinestrol], 0.72. As for `CC1CCc2c(N3CCC(O)CC3)c(F)cc3c(=O)c(C(=O)O)cn1c23` (stereo not given) [Nadifloxacin], the figure is -0.45; as for `CC(=O)NS(=O)(=O)c1ccc(N)cc1` [Sulfacetamide Sodium], -0.24.

As to `C(=C\c1ccccc1)/CN1CCN(C(c2ccccc2)c2ccccc2)CC1` [Cinnarizine], the “z-score of subpopulation abundance” value was 1.32.

As for `CCN1CC(CCN2CCOCC2)C(c2ccccc2)(c2ccccc2)C1=O` (stereo not given) [Doxapram HCl], the “z-score of subpopulation abundance” value is -0.53. As for `Oc1c(Br)cc(Br)c2cccnc12` [Broxyquinoline], the figure is 27.1; as for `C#CCN[C@@H]1CCc2ccccc21` [Rasagiline Mesylate], 0.21; as for `O=C(c1ccccc1)c1ccc2n1CCC2C(=O)O` (stereo not given) [Ketorolac tromethamine salt], -0.16. As for `Cc1c(-c2ccc(O)cc2)n(Cc2ccc(OCCN3CCCCCC3)cc2)c2ccc(O)cc12` [Bazedoxifene HCl], the figure is -0.15; as for `CCCCCCCCc1ccc(CCC(N)(CO)CO)cc1` [Fingolimod], -1.65. As for `Cc1c(Nc2ncccc2C(=O)O)cccc1C(F)(F)F` [Flunixin Meglumin], the figure is -1; as for `CCOc1ccc(NC(C)=O)cc1` [Phenacetin], 0.79. As for `CCN(CC)CCOCCOC(=O)C1(c2ccccc2)CCCC1` [Pentoxyverine Citrate], the “z-score of subpopulation abundance” value was -0.39.

Consider `CCCCCCCCCCCCCCCC[N+](C)(C)C` [Cetrimonium Bromide (CTAB)], for which the “z-score of subpopulation abundance” value is 19.1. For the compound `COCCOC(=O)C1=C(C)NC(C)=C(C(=O)OC(C)C)C1c1cccc([N+](=O)[O-])c1` (stereo not given) [Nimodipine], the “z-score of subpopulation abundance” value was -0.01. With `CC(=O)[O-].[K+]` [Potassium acetate], the “z-score of subpopulation abundance” value was -0.71. The value for `C#CCC(Cc1cnc2nc(N)nc(N)c2n1)c1ccc(C(=O)N[C@@H](CCC(=O)O)C(=O)O)cc1` (stereo not given in full) [Pralatrexate] was 0.5.
